Assay results as given in PubChem BioAssay (Tox21).
Where “and” joins values, the source holds several entries; their conditions need not be identical. Identical values can stand only once. Records with an inconclusive call do not appear. Calls of active or inactive are those of the source. Unless noted, the call rests on the fitted dose curve; in most records, active means well fitted curve in the direction sought with a large enough effect in the repeat runs; inconclusive means weak or mixed curves; inactive means no such curve, though single readings can be large; an effect the other way counts as inactive or inconclusive.

Columns and labels:
[1] = target: Estrogen receptor beta (Homo sapiens) (UniProt Q92731); experiment: qHTS assay to identify small molecule agonists of the estrogen receptor beta (ER-beta) signaling pathway (AID 1259377; active means well fitted activation curve with a large enough effect in the signal ratio in the repeat runs, not every such curve was filed as active; the % refers to the signal ratio)
Summary of the method: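 ER-beta-UAS-bla HEK293T cells in medium with 2% charcoal-stripped FBS were exposed to compounds for 16 h at 37C. Beta-lactamase reporter activity was read as fluorescence after 2 h with LiveBLAzer B/G FRET substrate at room temperature.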

[2] = target: Estrogen receptor beta (Homo sapiens) (UniProt Q92731); experiment: qHTS assay to identify small molecule antagonists of the estrogen receptor beta (ER-beta) signaling pathway (AID 1259378; active means well fitted inhibition curve with a large enough effect in the signal ratio in the repeat runs, not every such curve was filed as active; the % refers to the signal ratio; further: potency means the concentration at half of the fitted maximal effect)
Summary of the method: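 ER-beta-UAS-bla HEK293T (GripTite) cells in 2% charcoal-stripped FBS medium were preincubated 6 hr at 37C, dosed with compound, then stimulated with 1 nM E2 (final) for 16 hr; beta-lactamase reporter read by B/G FRET fluorescence after 2 hr substrate loading.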

[3] = qHTS assay to identify small molecule agonists of the androgen receptor (AR) signaling pathway in the presence of an antagonist - cell viability counter screen (AID 1259379); further: nearly all actives have a fitted effect of over 25% in size; further: potency means the concentration at half of the fitted maximal effect
Summary of the method: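 Cytotoxicity counter-screen run in the same wells as the nilutamide-challenged (3.0 µM final) AR agonist assay in MDA-kb2 cells. Compounds tested at 15 concentrations for 16 h, 37 °C without CO2; CellTiter-Fluor fluorescence read.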

[4] = qHTS assay to identify small molecule agonists of the estrogen receptor beta (ER-beta) signaling pathway - cell viability counter screen (AID 1259380); further: nearly all actives have a fitted effect of over 30% in size; further: potency means the concentration at half of the fitted maximal effect
Summary of the method: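 Cell viability counter screen: CellTiter-Glo luminescence (30 min, room temperature) measured in the same wells as the beta-lactamase readout, after 16 hr compound exposure at 37C of ER-beta-bla HEK293T cells in 2% charcoal-stripped FBS medium.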

[5] = qHTS assay to identify small molecule agonists of the estrogen receptor alpha (ER-alpha) signaling pathway in the presence of an antagonist - cell viability counter screen (AID 1259386); further: nearly all actives have a fitted effect of over 30% in size; further: potency means the concentration at half of the fitted maximal effect
Summary of the method: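 Compounds tested at 15 concentrations for 22 h at 37C alongside 10.0nM (final) ICI-182,780 antagonist, in VM7Luc4E2 cells grown in phenol red-free, charcoal-stripped medium. Viability read by CellTiter-Fluor fluorescence after 1 h reagent incubation.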

[6] = qHTS assay to identify small molecule antagonists of the TGF-beta/Smad signaling pathway - cell viability counter screen (AID 1346824); further: nearly all actives have a fitted effect of over 50% in size
Summary of the method: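 SBE-bla HEK 293T cells were plated overnight at 37 C, then given compounds in DMSO plus TGF-beta1 (added as 0.25 ng/mL solution) for 5 hr. After the bla read, CellTiter-Glo was added to the same wells and luminescence read after 30 min at room temperature.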

[7] = qHTS assay to identify small molecule agonists of the TGF-beta/Smad signaling pathway - cell viability counter screen (AID 1346829); further: nearly all actives have a fitted effect of over 45% in size; further: potency means the concentration at half of the fitted maximal effect
Summary of the method: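 Same-well cytotoxicity: CellTiter-Glo added after the 2 hr room-temperature beta-lactamase substrate step, luminescence measured 30 min later; cells had 5 hr of compound at 37 C.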

[8] = qHTS assay to identify small molecule agonists of the TGF-beta/Smad signaling pathway (AID 1346859; active means well fitted activation curve with a large enough effect in the signal ratio in the repeat runs, not every such curve was filed as active; the % refers to the signal ratio; further: series mostly up to about 77 µM)
Summary of the method: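 SBE-bla HEK293T cells plated overnight, then compound exposure for 5 h at 37 C. Beta-lactamase reporter read with LiveBLAzer B/G FRET substrate after 2 h at room temperature, fluorescence at 405 nm excitation, 460/530 nm emission.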

[9] = target: Thyrotropin-releasing hormone receptor (Homo sapiens) (UniProt P34981); experiment: qHTS assay to identify small molecule antagonists of the thyrotropin-releasing hormone receptor (TRHR) signaling pathway (AID 1346877; active means well fitted inhibition curve with a large enough effect in the repeat runs, not every such curve was filed as active; further: series mostly up to about 51 µM)
Summary of the method: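 Antagonist mode: after a 5 min room-temperature compound exposure, cells were stimulated with 1 nM (final) TRH. Dye-loaded TRHR-HEK293 cells were used, and calcium-dependent fluorescence was followed for 3 min, with 15-point titrations run in triplicate.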

[10] = target: Thyrotropin-releasing hormone receptor (Homo sapiens) (UniProt P34981); experiment: qHTS assay to identify small molecule agonists of the thyrotropin-releasing hormone receptor (TRHR) signaling pathway (AID 1346891; calls by dose curve; further: series mostly up to about 58 µM)
Summary of the method: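 HEK293 cells expressing TRHR plated 18 h at 37 C/5% CO2, calcium dye-loaded 2 h at 37 C, then compound added (agonist mode); kinetic calcium fluorescence read 3 min at 1 s intervals; 15 concentrations in triplicate.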

[11] = qHTS assay to identify small molecule antagonists of the estrogen receptor beta (ER-beta) signaling pathway - cell viability counter screen (AID 1259382); further: series mostly up to about 92 µM; nearly all actives have a fitted effect of over 55% in size
Summary of the method: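 Cytotoxicity was measured in the same wells by CellTiter-Glo luminescence after 30 min at room temperature. Cells were ER-beta-bla HEK293T in charcoal-stripped serum, given compound together with 1 nM E2 and incubated 16 h at 37C.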

[12] = qHTS assay to identify small molecule agonists or antagonists of the thyroid stimulating hormone receptor (TSHR) signaling pathway - wild type cell line counter screen (AID 1259384; calls by dose curve)
Summary of the method: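 Wild-type HEK293 cells were plated 18 h at 37 C/5% CO2, pin-dosed with compound plus Ro20-1724 medium, held 30 min at room temperature, then given cAMP-d2 and anti-cAMP-cryptate; fluorescence was read after 1 h. Fifteen concentrations, triplicate.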

[13] = target: Thyrotropin receptor (Homo sapiens) (UniProt P16473); experiment: qHTS assay to identify small molecule antagonists of the thyroid stimulating hormone receptor (TSHR) signaling pathway (AID 1259385; calls by dose curve; further: nearly all actives have a fitted effect of over 20% in size)
Summary of the method: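 TSHR-HEK293 cells were plated and held 18 h at 37C/5% CO2, then given compound plus Ro20-1724 and stimulated with TSH at 1.5 ng/mL final. After 30 min at room temperature, cAMP was detected with cAMP-d2/anti-cAMP-cryptate (1 h) by fluorescence.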

[14] = qHTS assay to identify small molecule antagonists of the progesterone receptor (PR) signaling pathway - cell viability counter screen (AID 1346798); further: nearly all actives have a fitted effect of over 50% in size; further: potency means the concentration at half of the fitted maximal effect
Summary of the method: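 PR-UAS-bla HEK293T cells, 3,000/well in 2% charcoal-stripped FBS medium, dosed with compounds plus R5020 agonist and incubated 16 h at 37C. Viability then measured in the same wells by CellTiter-Glo luminescence after 30 min at RT.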

[15] = target: Estrogen receptor (Homo sapiens) (UniProt P03372); experiment: qHTS assay to identify small molecule agonists of the estrogen receptor alpha (ER-alpha) signaling pathway in the presence of an antagonist (AID 1259383; calls by dose curve; further: top concentration of the series differs between compounds; nearly all actives have a fitted effect of over 15% in size)
Summary of the method: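 Agonist-mode confirmation run in the presence of 10.0nM (final) ICI-182,780 antagonist. The reporter was ERE-driven luciferase in VM7Luc4E2 cells, grown in charcoal-stripped serum. Cells were exposed to 15-concentration compound series for 22hr, then ONE-Glo luminescence was read.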

[16] = target: Progesterone receptor (Homo sapiens) (UniProt P06401); experiment: qHTS assay to identify small molecule agonists of the progesterone receptor (PR) signaling pathway (AID 1346784; calls by dose curve; further: nearly all actives have a fitted effect of over 30% in size)
Summary of the method: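 PR-UAS-bla HEK 293T cells (beta-lactamase reporter under UAS) in 2% charcoal-stripped FBS, dosed with 23 nL compound after 6 hr, incubated 16hr at 37C. LiveBLAzer B/G FRET substrate added, fluorescence read after 2 hours.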

[17] = target: Progesterone receptor (Homo sapiens) (UniProt P06401); experiment: qHTS assay to identify small molecule antagonists of the progesterone receptor (PR) signaling pathway (AID 1346795; active means well fitted inhibition curve with a large enough effect in the signal ratio in the repeat runs, not every such curve was filed as active; the % refers to the signal ratio; further: potency means the concentration at half of the fitted maximal effect)
Summary of the method: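 PR-UAS-bla HEK293T cells with beta-lactamase reporter under UAS control, in 2% charcoal-stripped FBS, treated with compounds plus 1 nM promegestone (R5020, final) for 16 hr at 37C. Read-out: FRET beta-lactamase substrate fluorescence after 2 hr at room temperature.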

[18] = qHTS assay to identify small molecule agonists of the progesterone receptor (PR) signaling pathway - cell viability counter screen (AID 1346799; calls by dose curve; further: nearly all actives have a fitted effect of over 45% in size; further: potency means the concentration at half of the fitted maximal effect)
Summary of the method: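 Counter screen in the PR-UAS-bla HEK293T wells (2% charcoal-stripped FBS, 16 h compound exposure at 37 C) after the bla read. CellTiter-Glo added, 30 min at room temperature, luminescence read as cell viability.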

Measured: Potency

Chain of Thyrotropin-releasing hormone receptor (Homo sapiens) (P34981 whole entry, looked up): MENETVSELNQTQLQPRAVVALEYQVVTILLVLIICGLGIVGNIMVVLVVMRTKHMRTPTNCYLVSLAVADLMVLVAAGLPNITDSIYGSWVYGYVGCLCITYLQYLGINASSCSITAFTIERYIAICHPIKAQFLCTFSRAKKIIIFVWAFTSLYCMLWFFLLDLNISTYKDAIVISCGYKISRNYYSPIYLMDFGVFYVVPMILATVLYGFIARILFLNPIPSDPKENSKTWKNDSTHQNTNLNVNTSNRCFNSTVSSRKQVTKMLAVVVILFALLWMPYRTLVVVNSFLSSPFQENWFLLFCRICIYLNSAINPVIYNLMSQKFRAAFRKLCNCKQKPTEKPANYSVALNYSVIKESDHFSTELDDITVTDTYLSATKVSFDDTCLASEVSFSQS
Chain of Estrogen receptor (Homo sapiens) (P03372 whole entry, looked up): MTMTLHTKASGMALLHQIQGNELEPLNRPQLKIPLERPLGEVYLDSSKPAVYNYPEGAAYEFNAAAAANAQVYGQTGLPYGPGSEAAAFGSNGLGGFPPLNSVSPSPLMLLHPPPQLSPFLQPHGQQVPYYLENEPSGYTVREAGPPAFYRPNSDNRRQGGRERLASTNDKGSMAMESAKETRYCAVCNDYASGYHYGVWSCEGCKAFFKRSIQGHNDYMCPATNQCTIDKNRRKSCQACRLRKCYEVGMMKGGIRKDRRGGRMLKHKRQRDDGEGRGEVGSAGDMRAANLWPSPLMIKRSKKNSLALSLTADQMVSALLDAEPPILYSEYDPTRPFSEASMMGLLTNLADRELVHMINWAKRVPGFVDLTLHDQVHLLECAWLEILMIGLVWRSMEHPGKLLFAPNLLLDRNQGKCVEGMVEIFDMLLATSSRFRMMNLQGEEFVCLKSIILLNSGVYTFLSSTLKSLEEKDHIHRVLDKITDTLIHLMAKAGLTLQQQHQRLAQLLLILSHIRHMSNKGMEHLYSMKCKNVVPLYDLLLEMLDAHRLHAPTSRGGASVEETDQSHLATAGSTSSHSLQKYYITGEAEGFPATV
Chain of Thyrotropin receptor (Homo sapiens) (P16473 whole entry, looked up): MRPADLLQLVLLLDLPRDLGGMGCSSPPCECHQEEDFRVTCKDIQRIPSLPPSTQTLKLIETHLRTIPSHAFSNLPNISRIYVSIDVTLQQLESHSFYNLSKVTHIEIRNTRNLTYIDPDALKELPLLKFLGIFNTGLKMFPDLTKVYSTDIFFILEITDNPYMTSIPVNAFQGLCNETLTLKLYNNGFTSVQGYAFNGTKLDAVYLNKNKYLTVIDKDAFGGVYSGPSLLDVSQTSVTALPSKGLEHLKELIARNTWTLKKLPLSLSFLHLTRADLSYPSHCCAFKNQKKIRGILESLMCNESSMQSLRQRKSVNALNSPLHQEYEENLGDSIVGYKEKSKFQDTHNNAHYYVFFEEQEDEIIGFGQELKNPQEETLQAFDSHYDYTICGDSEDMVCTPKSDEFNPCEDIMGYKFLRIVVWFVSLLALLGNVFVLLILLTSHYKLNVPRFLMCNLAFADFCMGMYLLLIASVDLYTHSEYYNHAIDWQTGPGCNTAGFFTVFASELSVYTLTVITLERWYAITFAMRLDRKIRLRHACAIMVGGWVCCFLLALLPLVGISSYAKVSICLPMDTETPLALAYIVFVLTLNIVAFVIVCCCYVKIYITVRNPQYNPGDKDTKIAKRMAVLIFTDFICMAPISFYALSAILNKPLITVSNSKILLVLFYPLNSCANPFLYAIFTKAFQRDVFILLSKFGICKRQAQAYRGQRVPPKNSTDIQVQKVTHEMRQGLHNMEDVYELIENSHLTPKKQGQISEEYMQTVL
Chain of Estrogen receptor beta (Homo sapiens) (Q92731 whole entry, looked up): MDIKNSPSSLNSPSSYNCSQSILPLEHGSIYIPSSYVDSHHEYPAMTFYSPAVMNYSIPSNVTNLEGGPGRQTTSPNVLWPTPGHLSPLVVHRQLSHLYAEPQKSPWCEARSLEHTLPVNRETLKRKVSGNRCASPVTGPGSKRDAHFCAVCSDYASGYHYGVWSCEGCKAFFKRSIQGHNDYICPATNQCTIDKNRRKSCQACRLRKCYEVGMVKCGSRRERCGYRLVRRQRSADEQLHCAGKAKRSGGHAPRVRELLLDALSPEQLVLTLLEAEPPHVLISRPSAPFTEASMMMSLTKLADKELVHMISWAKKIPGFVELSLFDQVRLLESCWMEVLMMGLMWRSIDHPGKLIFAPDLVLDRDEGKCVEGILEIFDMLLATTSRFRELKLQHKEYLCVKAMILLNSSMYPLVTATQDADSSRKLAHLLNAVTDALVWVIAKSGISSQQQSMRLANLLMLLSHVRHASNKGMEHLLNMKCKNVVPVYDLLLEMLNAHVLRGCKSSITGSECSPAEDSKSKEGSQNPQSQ
Chain of Progesterone receptor (Homo sapiens) (P06401 whole entry, looked up): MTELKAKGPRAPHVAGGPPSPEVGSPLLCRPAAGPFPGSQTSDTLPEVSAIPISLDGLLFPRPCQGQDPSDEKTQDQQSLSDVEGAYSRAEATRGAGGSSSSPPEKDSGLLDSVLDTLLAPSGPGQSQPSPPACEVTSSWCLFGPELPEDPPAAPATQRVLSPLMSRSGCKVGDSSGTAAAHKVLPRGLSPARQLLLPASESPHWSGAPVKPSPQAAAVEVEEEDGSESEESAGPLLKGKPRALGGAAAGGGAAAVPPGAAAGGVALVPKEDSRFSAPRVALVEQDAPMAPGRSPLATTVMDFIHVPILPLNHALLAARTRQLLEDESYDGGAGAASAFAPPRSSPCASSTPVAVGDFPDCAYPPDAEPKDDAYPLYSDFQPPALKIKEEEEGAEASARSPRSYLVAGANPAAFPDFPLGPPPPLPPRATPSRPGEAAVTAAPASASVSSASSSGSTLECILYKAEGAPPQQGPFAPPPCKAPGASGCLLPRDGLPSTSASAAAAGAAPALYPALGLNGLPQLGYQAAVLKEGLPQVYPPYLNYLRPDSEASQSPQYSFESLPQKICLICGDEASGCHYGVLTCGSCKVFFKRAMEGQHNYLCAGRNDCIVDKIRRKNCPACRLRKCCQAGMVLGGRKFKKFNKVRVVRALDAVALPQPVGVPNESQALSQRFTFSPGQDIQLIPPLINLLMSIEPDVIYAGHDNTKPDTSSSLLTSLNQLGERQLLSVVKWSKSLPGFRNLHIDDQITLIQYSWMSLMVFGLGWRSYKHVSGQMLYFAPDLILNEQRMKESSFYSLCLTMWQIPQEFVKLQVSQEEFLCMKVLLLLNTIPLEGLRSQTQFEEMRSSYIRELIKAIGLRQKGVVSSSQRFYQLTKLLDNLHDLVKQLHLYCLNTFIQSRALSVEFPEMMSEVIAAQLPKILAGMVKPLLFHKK

CCC(COC(=O)c1cc(OC)c(OC)c(OC)c1)(c1ccccc1)N(C)C (centres undefined)
inactive: [1] | [2] | [3] | [4] | [5] | [6] | [7] | [8] | [9] | [10]

CC(C)(C)C(O)C(Oc1ccc(Cl)cc1)n1cncn1 (centres undefined)
active: [14] 54.5 µM
not listed: [1] | [2] | [4] | [15] | [16] | [17] | [18]
inactive: all other assays above

O=C(CBr)OCc1ccccc1
not listed: [1] | [9] | [12] | [13] | [18]
inactive: all other assays above

O=S(=O)(Cl)c1ccccc1
not listed: [1] | [2] | [9] | [10] | [15]
inactive: all other assays above

C(=NC1CCCCC1)=NC1CCCCC1
active: [3] 2.45 µM and 4.86 µM | [7] 49.3 µM
not listed: [2] | [8] | [14] | [18]
inactive: all other assays above

O=[N+]([O-])c1cc(C(F)(F)F)cc([N+](=O)[O-])c1Cl
active: [4] 54.7 µM | [5] 30.8 µM | [18] 13.7 µM
not listed: [1] | [2] | [3] | [11] | [14] | [17]
inactive: all other assays above

COc1nn(CSP(=S)(OC)OC)c(=O)s1
inactive: [3] | [11] | [15] | [12] | [13] | [5] | [16] | [6] | [7] | [8]

Clc1cccc2ccccc12
not listed: [1] | [10] | [15]
inactive: all other assays above

O=C(O)C1(c2ccc3c(c2)OC[C@H](Cc2ccc(-c4ccccc4)cc2)[C@H]3O)CCCC1
active: [4] 27.3 µM | [17] 48.6 µM
inactive: [12] | [13] | [5] | [16] | [6] | [7]

CCOP(=S)(OCC)SCn1nnc2ccccc2c1=O
active: [2] 68.6 µM | [17] 27.3 µM
not listed: [3] | [5] | [14] | [18]
inactive: all other assays above

CCOP(=O)(OCC)O/C(=C/Cl)c1ccc(Cl)cc1Cl
inactive: [4] | [15] | [12] | [5] | [16] | [14] | [6] | [8]
active: [17] 10.9 µM
